The results in this text go back to ChEMBL document CHEMBL3988442, “University of Dundee, Small-Polar-MMV Screening Library” (2021).

For the experiment, the target named is AMP-activated protein kinase, AMPK (Homo sapiens) (UniProt P54646+O43741+P54619+Q9UGJ0+Q9Y478+Q13131+Q9UGI9). As to the kind of experiment: AMP-dependent Kinase enzyme assay. An in vitro enzyme assay that detects ADP turnover that is directly proportional to AMPK activity. This uses naive AMPK that is activated during the assay with MK-8722. The experiment is classed as functional. Further details: scale not given: direction of the effect not stated beside the values. The following applies: 30 µM.
`NC(=O)C1Cc2ccccc2CN1CCC(=O)N1CCc2ccccc21` (stereo not given): the Percent Effect is -3.92%.

Consider `CC(=O)N1CCCC1(C(=O)N1CCCC1)c1cnccn1` (stereo not given), for which the Percent Effect is -0.265%.

Turning to `Cc1noc(CCCNC(=O)C2CSCN2C(=O)C(C)(C)C)n1` (stereo not given), the Percent Effect was -6.28%.

Turning to `CCc1c(C)nn(CCN2CC3(CCOC3)CCC2=O)c1C` (stereo not given), the Percent Effect was -3.55%.

For `Cc1nccc(C2(C)CCCNC2)n1` (stereo not given), the Percent Effect was determined as 13.7%.

With `O=C(CCc1ccsc1)NCC1CCN(C2CC2)C1` (stereo not given), the Percent Effect was -5.43%.

`Cc1cc(C)n(CCN2CCC(N(C)Cc3noc(C4CC4)n3)C2)n1` (stereo not given): the Percent Effect came to 3.34%.

Regarding `Cc1nnc(N2CCc3cncnc3C2)c(C#N)c1C`, the Percent Effect was -187%.

Regarding `COc1ccccc1OCc1nc2cc3c(cc2c(=O)o1)OCCCO3`, the Percent Effect was -8.93%.

For `CS(=O)(=O)N1CCN(c2cc(N3CCCC3CO)ncn2)CC1` (stereo not given), the Percent Effect was -5.51%.

As for `COc1ccc2cc(C(=O)NCCNc3ccc(C)nn3)[nH]c2c1`, the Percent Effect was 8.22%.

For `COc1ccc(CN(C)Cc2c(C)noc2C)c(Cl)c1OC`, the Percent Effect is 6%.

Take `CC(NC(=O)N1CCCN(C)CC1)c1ccc2c(c1)OCCO2` (stereo not given): the Percent Effect is 3.15%.

Regarding `CCSCCn1cc(-c2ncc[nH]2)nn1`, the Percent Effect is -2.81%.

Take `NC(=O)c1ccnc(N2CCCC(CO)(Cc3ccc(F)cc3)C2)c1` (stereo not given): the Percent Effect came to 16.1%.

As for `O=C(CN1CC(c2ccccc2)CC1=O)N1CCN(c2nccs2)CC1` (stereo not given), the Percent Effect came to 15.4%.

Turning to `COCC1CCN(C(=O)c2cc(O)nc(CC(C)C)c2)CC1`, the Percent Effect was -1.75%.

Regarding `CC(=O)N1CCc2c(nc(N(C)C)nc2NCCCn2ccnc2C)C1`, the Percent Effect amounted to 7.72%.

On to `C[C@@H]1CN(C(=O)C2(Cn3cccn3)CC2)CC[C@@]1(O)C1CC1`, for which the Percent Effect is -6.74%.

Turning to `O=C(NC1CCCC1)c1cc(Cn2cnc3ccccc32)on1`, the Percent Effect stood at 0.401%.

Take `Cc1nnc(SCCCNc2cc(C3CC3)ncn2)s1`: the Percent Effect stood at 15.2%.

Regarding `CCN(CCNS(=O)(=O)N1CCOCC1)C(=O)OC(C)(C)C`, the Percent Effect worked out at 0.848%.

In the case of `CC(C)n1cc(CN(Cc2ccsc2)CC2CCCO2)cn1` (stereo not given), the Percent Effect was 5.12%.

With `CCC[C@@H]1CN(Cc2cnc(-c3cccs3)nc2)C[C@H]1C(=O)O`, the Percent Effect was -8.24%.

On to `CCc1ccc(N2CCC(NS(=O)(=O)N(CC)CC)CC2)cc1`, for which the Percent Effect turned out to be 1.78%.

Consider `O=C(N1CC(c2cccnc2)C1)C1(c2ccc(F)cc2)CCOCC1`, for which the Percent Effect worked out at 0.43%.

On to `Cc1ccccc1SCC(=O)NC1CCC(O)CC1` (stereo not given), for which the Percent Effect was found to be 0.736%.

Take `CCCNc1cc(-c2c[nH]nc2C2CCN(C(=O)C3CCC3)C2)ccn1` (stereo not given): the Percent Effect was 43.5%.

As to `O=C(CNC1(CCO)CCOCC1)Nc1ccc(F)cc1F`, the Percent Effect was -0.128%.

Consider `CC(C)(C)c1n[nH]cc1CNC1CCC(C(F)(F)F)CC1` (stereo not given), for which the Percent Effect turned out to be 3.78%.

Turning to `CC(C)C(=O)NCC(=O)N1CCC2(CC1)c1ccccc1[C@@H](N)[C@@H]2O`, the Percent Effect is 3.94%.

In the case of `Cn1ncc2c(N[C@@H]3C[C@@H]4CC[C@H]3C4)nc(-c3ccncc3)nc21`, the Percent Effect was 12.7%.

Regarding `CC(NC(=O)N1CCCC1)c1ccc(S(N)(=O)=O)cc1` (stereo not given), the Percent Effect was 9.72%.

As to `COc1ccc2c(c1OC)Cc1c-2nc(N)c(C#N)c1C1CCOC1` (stereo not given), the Percent Effect was found to be 24.3%.

`Cc1cc(-c2cnc(N3CCSCC3)nc2C(C)C)on1`: the Percent Effect turned out to be 16%.

Turning to `CCCN(CCc1ccccn1)C(=O)Cn1cnnn1`, the Percent Effect was found to be 4.35%.

For the molecule `COc1cc(C(=O)O)ccc1OCC(=O)NCCc1ccccc1`, the Percent Effect was determined as 2.55%.

With `Cc1noc(C2CCN(Cn3cc(Br)cn3)CC2)n1`, the Percent Effect turned out to be 18.3%.

Regarding `CN(C)C(=O)N1CCN(c2cc(N3CCCC3CO)ncn2)CC1` (stereo not given), the Percent Effect is -3.16%.

As for `O=C(COc1ccc(F)cc1F)N1CCOCC(O)(CN2CCCC2)C1` (stereo not given), the Percent Effect is 8.54%.
